Screens: PubChem BioAssay, National Center for Advancing Translational Sciences (NCATS)
FLuc inh: inhibitors of firefly (Photinus pyralis) luciferase; Potency, µM (top dose mostly 115 µM), actives largely listed as inhibitors; P08659; 2.5% of 76,000 active; purified P. pyralis luciferase, luminescence, biochemical; further: nearly all actives have a fitted effect of over 65% in size
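Biochemical qHTS: compound (6-point titration) added to 10uM D-luciferin plus 10uM ATP in Tris acetate pH 7.5 buffer with Mg, Tween-20 and BSA, then purified enzyme at 10nM; light output imaged.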
HEK293 tox: cytotoxic compounds in HEK 293 cells; AID 1345083; HEK 293 viability, ATP luminescence (CellTiter-Glo), 48-72 h; Potency, µM (highest dose often 115 µM), usual class: inhibitors; 6.6% of 94,000 active; further: nearly all actives have a fitted effect of over 60% in size
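qHTS cytotoxicity; HEK 293, 250 cells/well; compound pinned; 48 or 72 hr, 37 degree Celsius, 5% CO2, 95% humidity; CellTiter-Glo, 10 min RT; luminescence (ATP).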
GPT2 inh: GPT2 alanine aminotransferase inhibition; Q8TD30; Recombinant GPT2, coupled pyruvate oxidase/HRP Amplex Red fluorescence; Potency, µM (titrated, usually from 57.7 µM), hits mostly inhibitors; 0.25% of 100,000 active; AID 1671188; further: nearly all actives have a fitted effect of over 60% in size
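Inhibition is scored from Amplex Red fluorescence generated when pyruvate oxidase and HRP act on pyruvate released by GPT2. Reactions contain 10ng/uL enzyme, 250uM a-KG and 2mM L-alanine and run 30 min at room temperature.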
NIH3T3 tox: NIH 3T3 cell cytotoxicity. NIH 3T3 viability, CellTiter-Glo ATP luminescence, 48-72 h. Potency, µM (top dose mostly 96.7 µM), actives largely listed as inhibitors. 4.3% of 94,000 active; further: nearly all actives have a fitted effect of over 55% in size
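NIH 3T3 cells at 400 cells/well received 23 nL of compound by pintool and were incubated 48 or 72 h at 37 °C. Viability was read as ATP-coupled CellTiter-Glo luminescence.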
NPR1 antag: human Npr1 receptor antagonism; 1.6% of 76,000 active; HEK293 hNpr1 GloSensor cGMP, ANP-stimulated luminescence; Potency, µM (highest dose often 46.3 µM), most hits filed as inhibitors; AID 1347048; P16066; calls by dose curve; further: nearly all actives have a fitted effect of over 60% in size
Target sequence (P16066 whole entry, looked up): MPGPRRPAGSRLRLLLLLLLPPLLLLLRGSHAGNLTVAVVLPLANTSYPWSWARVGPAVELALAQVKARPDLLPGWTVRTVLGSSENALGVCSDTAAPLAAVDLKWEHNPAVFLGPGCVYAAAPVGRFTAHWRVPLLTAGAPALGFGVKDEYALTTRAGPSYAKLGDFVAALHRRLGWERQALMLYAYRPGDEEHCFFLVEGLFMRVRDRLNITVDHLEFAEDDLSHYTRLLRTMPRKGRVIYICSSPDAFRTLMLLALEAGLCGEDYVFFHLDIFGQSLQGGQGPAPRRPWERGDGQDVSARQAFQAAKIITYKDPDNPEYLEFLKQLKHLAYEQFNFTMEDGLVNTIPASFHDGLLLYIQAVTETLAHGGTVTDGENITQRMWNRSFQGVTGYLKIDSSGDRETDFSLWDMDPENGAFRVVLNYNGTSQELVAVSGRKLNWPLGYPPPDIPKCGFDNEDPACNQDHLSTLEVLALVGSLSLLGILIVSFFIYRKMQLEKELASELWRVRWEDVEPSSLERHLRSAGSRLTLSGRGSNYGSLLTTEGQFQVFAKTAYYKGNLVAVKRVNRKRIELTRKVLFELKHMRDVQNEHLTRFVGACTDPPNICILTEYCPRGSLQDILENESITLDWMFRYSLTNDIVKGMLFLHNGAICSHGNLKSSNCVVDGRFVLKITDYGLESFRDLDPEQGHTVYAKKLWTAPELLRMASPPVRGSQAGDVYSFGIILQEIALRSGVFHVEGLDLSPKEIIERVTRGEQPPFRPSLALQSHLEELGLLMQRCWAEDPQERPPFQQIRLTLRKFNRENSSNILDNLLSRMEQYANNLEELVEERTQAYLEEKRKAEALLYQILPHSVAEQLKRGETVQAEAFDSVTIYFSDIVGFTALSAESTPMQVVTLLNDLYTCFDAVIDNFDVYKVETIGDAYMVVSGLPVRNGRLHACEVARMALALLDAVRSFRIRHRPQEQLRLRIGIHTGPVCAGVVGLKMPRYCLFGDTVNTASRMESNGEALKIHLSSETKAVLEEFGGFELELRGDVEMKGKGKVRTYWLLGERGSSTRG
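Compound pre-incubated 30 min at room temperature on GloSensor-loaded HEK293 cells stably carrying hNpr1 and the pGS-40F cGMP biosensor. Stimulation uses hNppA at 0.1 nM final; luminescence is taken at baseline and 20 min post-agonist.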
Npr1 antag conf: confirmation of human Npr1 natriuretic peptide receptor antagonists. Potency, µM (titrated, usually from 57.6 µM), most hits filed as inhibitors. shares compounds with NPR1 antag. 76% of 1,400 active. HEK293 hNpr1 cGMP GloSensor luminescence, ANP-stimulated; calls by dose curve; further: nearly all actives have a fitted effect of over 70% in size
NPR2 antag: hNpr2 antagonism, selectivity versus Npr1; shares compounds with NPR1 antag; HEK293 hNpr2 GloSensor cGMP luminescence, CNP-stimulated; Potency, µM (top dose mostly 57.6 µM), hits mostly inhibitors; 67% of 1,400 active; calls by dose curve; further: nearly all actives have a fitted effect of over 70% in size
FLuc counter: inhibits firefly luciferase, false Npr1 antagonist flag; shares compounds with NPR1 antag; purified FLuc enzyme, luminescence, Km substrate; Potency, µM (series often up to 57.6 µM), actives largely listed as inhibitors; 0.7% of 1,400 active
GloSensor cGMP: counter-screen for Npr1 antagonists: GloSensor control cell line | shares compounds with NPR1 antag | HEK293 GloSensor cGMP, SNP-stimulated, luminescence | 69% of 1,400 active | AID 1347051 | Potency, µM (top dose mostly 57.6 µM), usual class: inhibitors; calls by dose curve; further: nearly all actives have a fitted effect of over 70% in size
Of the large screens only hits and unclear results are named; the others gave an inactive call (follow-up assays come after a bar, where shown). Shown are actives, neighbours in structure and some others; about 10% of the full set was active somewhere. Unless noted, the call rests on the fitted dose curve; in most records, active means well fitted curve in the direction sought with a large enough effect; inconclusive means small, poorly fitted or top-dose-only effect, or another doubt; inactive means no such curve, though single readings can be large; an effect the other way counts as inactive or inconclusive.

COc1ccc(S(=O)(=O)N2CCC3(CC2)CC(N(C)Cc2ccccc2)CCO3)cc1 (stereo unspecified)	HEK293 tox inconclusive, NIH3T3 tox inconclusive, NPR1 antag 11µM | Npr1 antag conf 27µM | NPR2 antag inconclusive | FLuc counter inactive | GloSensor cGMP inconclusive
CN1Cc2ncnc(NCCc3ccccc3F)c2CN(c2ccccc2)C1=O	HEK293 tox inconclusive, NIH3T3 tox inconclusive
CC(=O)c1c(C)nn(CC(=O)N2CCn3nc(Cc4ccccc4)cc3C2)c1C	HEK293 tox inconclusive, NPR1 antag 11µM | Npr1 antag conf 22µM | NPR2 antag 19µM | FLuc counter inactive | GloSensor cGMP 14µM
Cc1ccc(C(=O)N2CCC(Cc3nc(-c4ccc(F)cc4)no3)CC2)cn1	HEK293 tox inconclusive, NIH3T3 tox inconclusive, NPR1 antag 1.1µM | Npr1 antag conf 1.4µM | NPR2 antag 1.9µM | FLuc counter inactive | GloSensor cGMP 1.5µM
COC(=O)CNC(=O)C1CCCN1Cc1ccc(-c2cccc(OC)c2)cc1 (stereo unspecified)	HEK293 tox inconclusive, NIH3T3 tox inconclusive (no result: FLuc inh, NPR1 antag)
O=C(NCC1CC1)c1cn2cc(-c3ccc(C(F)(F)F)cc3)sc2n1	HEK293 tox inconclusive, NIH3T3 tox inconclusive (no result: FLuc inh, NPR1 antag)
Cn1c(CCNC(=O)C2CC(=O)N(c3n[nH]c4ccccc34)C2)nc2ccccc21 (stereo unspecified)	none
O=C(Cc1cccc(Cl)c1)N1CCC(n2c(=O)[nH]c3ccccc32)CC1	HEK293 tox inconclusive (no result: FLuc inh, NPR1 antag)
C[C@@H]1C(=O)O[C@H]2[C@H]1CC[C@@]1(C)Cc3sc(NC(=O)c4ccc(N(C)C)cc4)nc3[C@@H](C)[C@H]21	HEK293 tox inconclusive, NIH3T3 tox 32µM, NPR1 antag 8.9µM | Npr1 antag conf 14µM | NPR2 antag inconclusive | FLuc counter inactive | GloSensor cGMP 11µM
COc1ccc(CNC[C@H]2Cn3c(-c4ccc(Cl)cc4)cnc3CO2)cc1	HEK293 tox 56µM, NIH3T3 tox 32µM, NPR1 antag 25µM | Npr1 antag conf 31µM | NPR2 antag 35µM | FLuc counter inactive | GloSensor cGMP inconclusive
COc1ccc(-c2cc(N3CCCC(NC(=O)c4cccc(Br)c4)C3)n[nH]2)cc1 (stereo unspecified)	FLuc inh inconclusive, HEK293 tox inconclusive, NIH3T3 tox inconclusive
O=C(NCc1ccc(-c2cnc3c(Oc4ccccc4)nccn23)cc1)c1cccc(O)c1	HEK293 tox inconclusive, NIH3T3 tox inconclusive, NPR1 antag inconclusive
CCCc1ccc(S(=O)(=O)N(C)CC2CCOCC2)cc1	HEK293 tox inconclusive, NIH3T3 tox inconclusive, NPR1 antag inconclusive | Npr1 antag conf 24.3µM | NPR2 antag inconclusive | FLuc counter inactive | GloSensor cGMP 19.3µM
CC(C)c1ccc(C(=O)N2CCC(Cc3nc(-c4ccc(F)cc4)no3)CC2)cc1	HEK293 tox inconclusive, NIH3T3 tox inconclusive, NPR1 antag 1.4µM | Npr1 antag conf 1.4µM | NPR2 antag 1.7µM | FLuc counter inactive | GloSensor cGMP 1.4µM
COCCOC1CCN(C(=O)c2cccc(C)c2)CC1	none
